The structures appear in SMILES notation. In all, about 69,000 compounds went through this assay and about 8,600 (12%) showed an effect of 50% or more. Only a selection was taken, and strong results are over-represented in it overall.

The experiment concerns Plasmodium berghei. The experiment in a line: Screen against P. berghei liver stage (PbLuc), transformed with Luciferase, at 10uM. The class given is functional, HepG2. Conditions: tested at 10 uM.
Regarding `COc1ccccc1OCCc1nnc(NC(=O)C2CC23CCC3)s1` (stereo not given), the INHIBITION is given as 31.97%.
In the case of `CC(=O)N1C[C@H]2CC[C@@H](C1)N(Cc1ccc(Cn3cccn3)cc1)C2` it was 4.59%; in that of `COC(=O)c1ccc(N(C(=O)c2cccnc2C)C(C)C)c(C)c1`, -4.63%.
For `COCC1c2nnn(C)c2CCN1C(=O)Cc1ccc2c(c1)OCO2` (stereo not given) the value was -10.5%; for `O=C1CC(NS(=O)(=O)c2ccc(Br)cc2)CN1` (stereo not given), 53.7%.
For `CCc1cnc(N)nc1NCCc1ccc(OC)cc1OC` the value was 58.05%; for `O=C(O)CN1CCC(F)(F)C2(CCN(c3ccccn3)C2)C1` (stereo not given), -4.02%; for `CCOc1ccc(Cl)cc1CCNC(=O)c1ccc(=O)n(C)c1`, -10.8%.
Turning to `Cc1cnn(CC2CCCCN2CCCS(=O)(=O)N(C)C)c1` (stereo not given), the INHIBITION amounted to 13.3%.
In the case of `CCc1noc(C(C)N(C)CC(=O)Nc2cccc(C)c2C)n1` (stereo not given) it was 41.4%; in that of `Cc1ncsc1-c1nc(CC2CCN(C)CC2)nn1Cc1ccccc1`, 47.5%.
For `O=C([C@H]1C[C@@H]2CCN(C3CCOCC3)C[C@@H]2O1)N1CCOCC1` the value was -15.5%; for `CCN1CCc2[nH]cnc2C12CCN(C(=O)CCc1cccs1)CC2`, 26%.
For `COc1cc2c(cc1CNC(=O)C(C)n1ccnc1C(C)C)CCC2` (stereo not given) the value was 26.5%.
As for `Cc1nc2cc(C3CCN(Cc4cccc(F)c4F)C3)nn2c(O)c1C.O=C(O)CC(O)(CC(=O)O)C(=O)O` (stereo not given), the INHIBITION stood at 90.4%.
In the case of `O=C(CC1CC1)N[C@@H]1CN(c2ncccn2)C[C@@H]2CCCO[C@@H]21` it was -29.3%; in that of `Cc1nc(C(C)NCc2cc(O)c3cccc(F)c3n2)cs1` (stereo not given), -2.48%; in that of `Cc1nc(C2CN(Cc3scnc3C)CCO2)cc(N(C)C)n1` (stereo not given), 68.9%.
In the case of `Cc1nc(-c2ccccc2C(=O)O)cc(C2CCN(C(C)C)C2)n1` (stereo not given) it was 24.8%.
In the case of `Cc1ccc(CC(=O)N2CCCC(n3ccnc3C(C)C)C2)cn1` (stereo not given) it was -9.19%.
`COc1ccc(OC)c(CN(C)c2ncc(S(N)(=O)=O)s2)c1`: the INHIBITION is recorded as -54.4%.
Consider `CCc1cnc(N)nc1N[C@@H](C)c1ncccc1C`, for which the INHIBITION is recorded as 3.96%.
With `CO[C@H]1CCN(c2nnc(C)s2)C[C@@H]1Cc1cccc(C)c1`, the INHIBITION came out at 24.9%.
For `Cc1cccc(N2CCN(C(=O)CCc3ccsc3)C(C)C2)n1` (stereo not given) the value was -16.8%; for `Cn1nccc1-c1nnn2c1COCC(CNCC1CC1)C2` (stereo not given), 45.7%.
For `CNC(=O)CCc1cc(C2CCN(c3cnccn3)CC2)nc(C)n1` the value was 15.85%; for `Nc1c(N2CCCCC2)ncnc1N1CCOCC1`, 10.5%; for `CCn1nc(C)c(CCNC(=O)c2cccc(-n3cccn3)c2)c1C`, 72.5%.
For `CCCc1cc(=O)n(CC(N)=O)c(-n2nc(C)cc2C)n1` the value was 81.3%.
Regarding `Fc1ccc(CN2CCCN(Cc3cscn3)CC2)cc1`, the INHIBITION is recorded as -12.5%.

These data come from ChEMBL document CHEMBL4513216, “Probing the Open Global Health Chemical Diversity Library for Multistage-Active Starting Points for Next-Generation Antimalarials” (ACS Infect Dis, 2020).
